# Results published in PubChem BioAssay (NCATS).
# Where “and” joins values, the source holds several entries; their conditions need not be identical. Equal entries are not always repeated. A number with no mark means an inactive call. Inconclusive results are not listed. Calls of active or inactive are those of the source. Unless noted, the call rests on the fitted dose curve. Starred links: 1 amine or outer side, 2 acyl side, 3 side chain; linkers in the order of their positions; H or OH if unused. Positions of bridges follow the written chain, without caps; N, C: chain ends. Bridge positions count the residues as written; N and C are the ends. Non-standard residues stand in square brackets, D forms with d. Square brackets hold non-standard residues; d marks the D form. Residues, ends and D or L forms follow the SMILES beside them. Peptide text beside a SMILES is read from it. * marks the point of attachment. *: point of attachment. Ileψ(thiazoline)Cys = CC[C@H](C)[C@H](N)C1=N[C@H](C(=O)*)CS1; X1 = NC1=N[C@@H](O)C[C@@H]([C@@H](N[*:1])C(=O)[*:2])N1; ΔAla(Z-3-ureido) = NC(=O)N/C=C(\N)C(=O)O; d(aIle) = CC[C@H](C)[C@@H](N)C(=O)O; β3hOrn = NCCC[C@H](N)CC(=O)*; dOrn = NCCC[C@@H](N)C(=O)O; Dap = NC[C@H](N)C(=O)O
# Target: Cytochrome P450 3A4 (Homo sapiens) (UniProt P08684)
# Test: qHTS Assay for Activators of Cytochrome P450 3A4 (AID 885; active means well fitted curve in the direction sought with a large enough effect; an effect the other way counts as inactive or inconclusive; further: nearly all actives have a fitted effect of over 65% in size)
# Conditions: recombinant CYP3A4, Luciferin-PPXE luminescence, 60 min; series mostly up to 57.1 µM; activity change, positive = activation: at the top concentration
# Procedure, shortened: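 Quantitative HTS format: compounds preincubated with 20nM human CYP3A4 and Luciferin-PPXE substrate at KM, reaction started by NADPH regeneration, stopped after 60 min, luciferase luminescence read 20 min later.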
# Sequence of Cytochrome P450 3A4 (Homo sapiens) (P08684 whole entry, looked up): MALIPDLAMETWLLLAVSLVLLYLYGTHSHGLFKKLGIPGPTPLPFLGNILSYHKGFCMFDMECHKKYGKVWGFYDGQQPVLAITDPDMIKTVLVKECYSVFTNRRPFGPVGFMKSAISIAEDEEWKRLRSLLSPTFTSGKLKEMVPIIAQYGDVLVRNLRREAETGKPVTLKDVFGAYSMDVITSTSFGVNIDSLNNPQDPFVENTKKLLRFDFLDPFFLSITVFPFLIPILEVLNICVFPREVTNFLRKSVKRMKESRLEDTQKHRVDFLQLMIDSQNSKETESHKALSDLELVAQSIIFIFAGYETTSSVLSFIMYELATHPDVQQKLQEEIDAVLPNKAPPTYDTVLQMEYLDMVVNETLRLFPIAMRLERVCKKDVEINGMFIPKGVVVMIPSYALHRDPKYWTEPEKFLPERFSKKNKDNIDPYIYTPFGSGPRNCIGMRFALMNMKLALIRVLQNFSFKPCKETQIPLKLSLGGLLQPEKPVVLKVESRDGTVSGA
SMILES,"activity change, positive = activation",Potency
COc1cc(OC)c2c(c1Cl)O[C@@]1(C2=O)[C@H](C)CC(=O)C[C@@H]1OC,-39.8% [at 25.6 µM],–
C[C@H](NCCC(c1ccccc1)c1ccccc1)c1ccccc1,-53.8% [at 25.6 µM],–
COc1ccc([C@@H]2CC(=O)c3c(O)cc(O)cc3O2)cc1O,–,inactive

# Target: Cytochrome P450 2C19 (Homo sapiens) (UniProt P33261)
# Test: qHTS Assay for Inhibitors and Substrates of Cytochrome P450 2C19 (AID 899; active means well fitted curve in the direction sought with a large enough effect; an effect the other way counts as inactive or inconclusive; further: potency means the concentration at half of the fitted maximal effect; nearly all actives have a fitted effect of over 60% in size)
# Conditions: recombinant CYP2C19, luciferin-H EGE luminescence; series mostly up to 57.1 µM; activity, negative = inhibition: at the top concentration
# Procedure, shortened: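 Reactions contain 5nM enzyme, 10uM Luciferin-H EGE (KM) and 50mM KPO4; compound preincubates 10 min at 37C, NADPH regeneration starts turnover for 60 min. Luminescence after detection reagent gives activity.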
# Sequence of Cytochrome P450 2C19 (Homo sapiens) (P33261 whole entry, looked up): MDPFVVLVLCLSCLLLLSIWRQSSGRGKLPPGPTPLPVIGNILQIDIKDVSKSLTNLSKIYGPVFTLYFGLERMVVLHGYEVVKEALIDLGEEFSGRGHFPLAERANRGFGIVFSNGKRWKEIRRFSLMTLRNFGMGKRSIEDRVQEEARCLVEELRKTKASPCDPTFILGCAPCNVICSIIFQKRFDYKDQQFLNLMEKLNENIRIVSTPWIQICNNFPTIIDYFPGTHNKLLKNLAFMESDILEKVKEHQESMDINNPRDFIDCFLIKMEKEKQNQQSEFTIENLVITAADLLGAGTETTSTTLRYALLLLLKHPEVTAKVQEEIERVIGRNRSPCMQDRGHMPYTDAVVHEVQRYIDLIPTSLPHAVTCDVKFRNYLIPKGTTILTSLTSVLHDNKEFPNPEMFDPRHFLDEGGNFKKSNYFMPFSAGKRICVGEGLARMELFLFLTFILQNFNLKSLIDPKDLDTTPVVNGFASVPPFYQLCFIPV
row,SMILES,Potency
1,C[C@H](NCCC(c1ccccc1)c1ccccc1)c1ccccc1,5.01 µM (active)
2,C#C[C@]1(O)CC[C@@H]2[C@H]3CCC4=CCCC[C@@H]4[C@@H]3CC[C@@]21C,3.98 µM (active)
3,COc1ccc([C@@H]2CC(=O)c3c(O)cc(O)cc3O2)cc1O,5.01 µM (active) and 7.94 µM (active)

# Tested on: not listed separately
# Test: qHTS Assay for Lipid Storage Modulators (AID 1519); further: on the % scale 0 is the no-effect control and ±100 the full control effect
# Conditions: Drosophila S3 cells, BODIPY lipid droplet/cell ratio, laser cytometry; at 25.7 µM (top of the series); cells loaded with oleic acid
# Procedure, shortened: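 Cells seeded at 5,000 per well were treated with compounds over a concentration series and loaded with oleic acid (400 uM, as added). Lipid droplet fluorescence (488 nm excitation, 500-530 nm channel) was read by laser-scanning cytometry and normalized to 20 uM Triacsin C.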
row,SMILES,"activity change, negative = inhibition"
1,C[C@@H]1C[C@H]2[C@@H]3C[C@H](F)C4=CC(=O)C=C[C@@]4(C)[C@]3(F)[C@H](O)C[C@]2(C)[C@@]1(O)C(=O)CO,-2.8%
2,C[N+]1(C)CCC[C@H]1C(=O)[O-],-1.16%
3,C[C@H](O)Cn1cnc2c1c(=O)n(C)c(=O)n2C,0.562%
4,CCCCC[C@H](O)/C=C\[C@@H]1[C@H](O)CC(=O)[C@@H]1CCCCCCC(=O)O,-3.38%
5,CC(=C(CCOP(=O)(O)O)SC(=O)c1ccccc1)N(C=O)Cc1cnc(C)nc1N,0.981%
6,CC(C)(CO)[C@H](O)C(=O)NCCC(=O)O,-0.81%
7,NC[C@@H]1O[C@@H](O[C@H]2[C@H](O)[C@H](O[C@@H]3O[C@H](CO)[C@@H](O)[C@H](N)[C@@H]3O)[C@@H](N)C[C@H]2N)[C@H](N)C[C@@H]1O,-2.29%
8,S=C(NC1CCCCC1)N1CCC([C@H]2C=NC=N2)CC1,2.27%
9,CCc1c(C)[nH]c2c1C(=O)[C@H](CN1CCOCC1)CC2,0.521%
10,C=C1c2c(Cl)ccc(O)c2C(O)=C2C(=O)[C@@]3(O)C(O)=C(C(N)=O)C(=O)[C@@H](N(C)C)[C@@H]3[C@@H](O)[C@H]12,1.11%
11,CCC(=O)OCC(=O)[C@@]1(OC(=O)CC)[C@H](C)C[C@@H]2[C@@H]3[C@H]([C@@H](O)C[C@@]21C)[C@]1(C)C=CC(=O)C=C1C[C@@H]3Cl,-4.84%
12,Nc1nc(=S)c2ncn([C@H]3O[C@@H](CO)[C@@H](O)[C@@H]3O)c2[nH]1,-1.4%
13,C[C@H](CCC(=O)O)[C@H]1CC[C@@H]2[C@H]3[C@@H](CC[C@@]21C)[C@]1(C)CC[C@H](O)C[C@@H]1C[C@@H]3O,0.999%
14,CS(=O)(=O)c1ccc([C@H](O)[C@H](CF)NC(=O)C(Cl)Cl)cc1,1.06%
15,CC[C@]1(c2ccccc2)NC(=O)N(C)C1=O,0.43%
16,CC[C@H](C)[C@H](N)C1=N[C@H](C(=O)N[C@@H](CC(C)C)C(=O)N[C@@H](CCC(=O)O)C(=O)N[C@@H](C(=O)N[C@H]2CCCCNC(=O)[C@@H](CC(N)=O)NC(=O)[C@@H](CC(=O)O)NC(=O)[C@@H](Cc3cnc[nH]3)NC(=O)[C@@H](Cc3ccccc3)NC(=O)[C@@H]([C@@H](C)CC)NC(=O)[C@@H](CCCN)NC2=O)[C@@H](C)CC)CS1 ({Ileψ(thiazoline)Cys}-LE[d(aIle)]K[dOrn][d(aIle)][dF][dH][dD][dN]; lactam 4-C),-0.807%
17,CO[C@@H]1C=CO[C@]2(C)Oc3c(C)c(O)c4c(O)c(c(C=NN5CCN(C)CC5)c(O)c4c3C2=O)NC(=O)C(C)=CC=C[C@H](C)[C@H](O)[C@H](C)[C@H](O)[C@H](C)[C@H](OC(C)=O)[C@H]1C,-0.87%
18,COCCOC(=O)C1=C(C)NC(C)=C(C(=O)OC(C)C)[C@H]1c1cccc([N+](=O)[O-])c1,-3.07%
19,C=C1CC23C[C@H]4[C@@H]5[C@@]6(C)C[C@H](OC(=O)c7ccccc7)[C@@H](OC(C)=O)[C@]57[C@@H]2[C@@H](OC(C)=O)[C@H]1[C@@H](O)[C@H]3[C@H]7N4C6,-1.43%
20,O=C(N/N=C\c1ccc([N+](=O)[O-])o1)c1ccc(O)cc1,-1.38%

row,SMILES,"activity change, negative = inhibition"
1,C[C@@H](CNC1CCCCC1)OC(=O)c1ccccc1,-3.84%
2,CCOC(=O)O[C@@H](C)OC(=O)[C@@H]1N2C(=O)[C@@H](NC(=O)[C@@H](N)c3ccccc3)[C@H]2SC1(C)C,-1.29%
3,CC#C[C@@]1(O)CC[C@H]2[C@@H]3CCC4=CC(=O)CCC4=C3[C@H](c3ccc(N(C)C)cc3)C[C@]21C,0.174%
4,Cc1cccc(CN2CCN([C@@H](c3ccccc3)c3ccc(Cl)cc3)CC2)c1,-11.4%
5,Cc1ccsc1/C=C\C1=NCCCN1C,-1.64%
6,CC(=O)O[C@H]1C[C@H]2CC[C@@H]3[C@@H](CC[C@]4(C)[C@H](OC(C)=O)[C@H]([N+]5(C)CCCCC5)C[C@@H]34)[C@]2(C)C[C@H]1[N+]1(C)CCCCC1,-3.97%
7,COc1cc(OC)c2c(c1Cl)O[C@@]1(C2=O)[C@H](C)CC(=O)C[C@@H]1OC,-1.85%
8,O[C@H](c1cc(C(F)(F)F)nc2c(C(F)(F)F)cccc12)[C@H]1CCCCN1,-11.8%
9,O=C(O)COCCN1CCN([C@@H](c2ccccc2)c2ccc(Cl)cc2)CC1,0.348%
10,C[N+]1(C)CC[C@@H](OC(=O)[C@@](O)(c2ccccc2)C2CCCC2)C1,-2.8%
11,C[C@H](NCCC(c1ccccc1)c1ccccc1)c1ccccc1,-3.52%
12,NCCC[C@H](N)CC(=O)N[C@H]1CNC(=O)[C@@H]([C@@H]2C[C@H](O)N=C(N)N2)NC(=O)/C(=C/NC(N)=O)NC(=O)[C@@H](CO)NC(=O)[C@@H](CO)NC1=O (β3hOrn-[Dap][dS][dS][ΔAla(Z-3-ureido)][X1]; lactam 1-C),0.925%
13,C=CCO[C@@H](Cn1ccnc1)c1ccc(Cl)cc1Cl,-0.8%
14,C#C[C@]1(O)CC[C@@H]2[C@H]3CCC4=CCCC[C@@H]4[C@@H]3CC[C@@]21C,-4.16%
15,CC1(C)[C@@H](OC(=O)CCC(=O)O)CC[C@@]2(C)[C@H]1CC[C@@]1(C)[C@H]2C(=O)C=C2[C@H]3C[C@](C)(C(=O)O)CC[C@]3(C)CC[C@@]21C,-0.623%
16,COc1ccc([C@@H]2CC(=O)c3c(O)cc(O)cc3O2)cc1O,0.892%
17,OCCOCCN1CCN([C@@H](c2ccccc2)c2ccc(Cl)cc2)CC1,-0.885%
18,C[C@H](CCC(=O)O)[C@H]1CC[C@@H]2[C@@H]3[C@@H](O)C[C@H]4C[C@@H](O)CC[C@@]4(C)[C@H]3CC[C@@]21C,-0.554%
19,CN1CCO[C@H](c2ccccc2)c2ccccc2C1,-1.73%
20,O=C(N[C@@H](CO)[C@@H](O)c1ccc([N+](=O)[O-])cc1)C(Cl)Cl,-1.53%
